According to paper PMC8384837, “Expanding the binding specificity for RNA recognition by a PUF domain”:

How the values were obtained:
Experiment in all cases: yeast three-hybrid, YBZ-1, SC-Leu-His + 0.5 mM 3-AT, 4 days
Conditions in all cases: tags: N-Gal4 AD-HA kept; label: inside an RPR1-promoter hybrid RNA with tandem MS2 sites; ssRNA
[1] = molecular target: PUM1 PUF domain R5-KAT (Homo sapiens, UniProt Q14671 828-1176, C1007K;R1008A;Q1011T)
Outline: (§1)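 Matching RNA elements and Pumilio-1 PUF domain libraries, randomized at the three base-contacting residues of every repeat, were co-expressed from a centromeric plasmid in strain YBZ-1 (LexA–MS2 coat fusion, HIS3 reporter). The repeat regions were PCR-amplified and Illumina-sequenced from cells grown four days on SC-Leu (input) or SC-Leu-His + 0.5 mM 3-AT (selection). The interaction score is the log change in variant frequency from input to selection. It is computed in log2, with a pseudocount of 1 for absent variants.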

[2] = molecular target: PUM1 PUF domain R5-RMV (Homo sapiens, UniProt Q14671 828-1176, C1007R;R1008M;Q1011V)
Outline: as §1

[3] = molecular target: PUM1 PUF domain R5-CKR (Homo sapiens, UniProt Q14671 828-1176, R1008K;Q1011R)
Outline: as §1

[4] = molecular target: PUM1 PUF domain R3-MPR (Homo sapiens, UniProt Q14671 828-1176, C935M;R936P;Q939R)
Outline: as §1

[5] = molecular target: PUM1 PUF domain R5-PRH (Homo sapiens, UniProt Q14671 828-1176, C1007P;Q1011H)
Outline: as §1

[6] = molecular target: T1, PUM1 PUF domain R6-RWA (Homo sapiens, UniProt Q14671 828-1176, N1043R;Y1044W;Q1047A)
T1 sequence: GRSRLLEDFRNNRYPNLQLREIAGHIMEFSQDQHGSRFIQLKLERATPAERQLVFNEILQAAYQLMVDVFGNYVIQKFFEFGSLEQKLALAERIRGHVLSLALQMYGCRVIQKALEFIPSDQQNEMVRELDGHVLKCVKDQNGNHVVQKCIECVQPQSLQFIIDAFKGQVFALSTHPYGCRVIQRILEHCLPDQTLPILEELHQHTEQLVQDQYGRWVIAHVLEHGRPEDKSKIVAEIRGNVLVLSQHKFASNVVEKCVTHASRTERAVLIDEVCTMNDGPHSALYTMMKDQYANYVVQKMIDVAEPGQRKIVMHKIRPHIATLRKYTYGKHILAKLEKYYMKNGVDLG
Outline: as §1

[7] = molecular target: PUM1 PUF domain R4-VNC (Homo sapiens, UniProt Q14671 828-1176, N971V;H972N;Q975C)
Outline: as §1

[8] = molecular target: PUM1 PUF domain R1-NSR (Homo sapiens, UniProt Q14671 828-1176, S863N;R864S;Q867R)
Outline: as §1

[9] = molecular target: PUM1 PUF domain R1-GMK (Homo sapiens, UniProt Q14671 828-1176, S863G;R864M;Q867K)
Outline: as §1

[10] = molecular target: PUM1 PUF domain R7-ERG (Homo sapiens, UniProt Q14671 828-1176, S1079E;N1080R;E1083G)
Outline: as §1

**Q.** For “GGCUAGAACUAGUGGAUCCCCCGGCGCCCGGCGGCUCGAGCCCGGGUAAGUGUCAAUAGUCUGCAUGCCGCCGGGCGCCAUGCCUGCAGGUCGACUCUAGAAAACAUG”, which binding signal [1] is on record?
**A.** 3.96 log2 enrichment (interaction score)

**Q.** What about the binding signal [2] of the same sequence?
**A.** 3.48 log2 enrichment (interaction score)

**Q.** And the binding signal [3]?
**A.** 5.95 log2 enrichment (interaction score)

**Q.** For “GGCUAGAACUAGUGGAUCCCCCGGCGCCCGGCGGCUCGAGCCCGGGUAAGUGUAAAUAGUCUGCAUGCCGCCGGGCGCCAUGCCUGCAGGUCGACUCUAGAAAACAUG”, which binding signal [4] is on record?
**A.** 0.58 log2 enrichment (interaction score)

**Q.** And the binding signal [5]?
**A.** 3.22 log2 enrichment (interaction score)

**Q.** And the binding signal [6]?
**A.** 5.03 log2 enrichment (interaction score)

**Q.** Which binding signal [4] does the source give for “GGCUAGAACUAGUGGAUCCCCCGGCGCCCGGCGGCUCGAGCCCGGGUAAGUGUAAUUAGUCUGCAUGCCGCCGGGCGCCAUGCCUGCAGGUCGACUCUAGAAAACAUG” here?
**A.** 2.67 log2 enrichment (interaction score)

**Q.** Which binding signal [7] does the source give for “GGCUAGAACUAGUGGAUCCCCCGGCGCCCGGCGGCUCGAGCCCGGGUAAGUGUACAUAGUCUGCAUGCCGCCGGGCGCCAUGCCUGCAGGUCGACUCUAGAAAACAUG” here?
**A.** 3.19 log2 enrichment (interaction score)

**Q.** How did the binding signal [6] turn out when “GGCUAGAACUAGUGGAUCCCCCGGCGCCCGGCGGCUCGAGCCCGGGUAAGUGAAAAUAGUCUGCAUGCCGCCGGGCGCCAUGCCUGCAGGUCGACUCUAGAAAACAUG” was run?
**A.** 4.28 log2 enrichment (interaction score)

**Q.** “GGCUAGAACUAGUGGAUCCCCCGGCGCCCGGCGGCUCGAGCCCGGGUAAGUGUAAAUUGUCUGCAUGCCGCCGGGCGCCAUGCCUGCAGGUCGACUCUAGAAAACAUG” was tested. Which binding signal [8] did it give?
**A.** 0.4 log2 enrichment (interaction score)

**Q.** And the binding signal [9]?
**A.** 3.16 log2 enrichment (interaction score)

**Q.** Which binding signal [10] does the source give for “GGCUAGAACUAGUGGAUCCCCCGGCGCCCGGCGGCUCGAGCCCGGGUAAGUCUAAAUAGUCUGCAUGCCGCCGGGCGCCAUGCCUGCAGGUCGACUCUAGAAAACAUG” here?
**A.** 2.98 log2 enrichment (interaction score)

**Q.** “GGCUAGAACUAGUGGAUCCCCCGGCGCCCGGCGGCUCGAGCCCGGGUAAGUGUGAAUAGUCUGCAUGCCGCCGGGCGCCAUGCCUGCAGGUCGACUCUAGAAAACAUG” was tested. Which binding signal [5] did it give?
**A.** 2.93 log2 enrichment (interaction score)

**Q.** For “GGCUAGAACUAGUGGAUCCCCCGGCGCCCGGCGGCUCGAGCCCGGGUAAGUGUAAAUCGUCUGCAUGCCGCCGGGCGCCAUGCCUGCAGGUCGACUCUAGAAAACAUG”, which binding signal [8] is on record?
**A.** 2.5 log2 enrichment (interaction score)

**Q.** With “GGCUAGAACUAGUGGAUCCCCCGGCGCCCGGCGGCUCGAGCCCGGGUAAGUUUAAAUAGUCUGCAUGCCGCCGGGCGCCAUGCCUGCAGGUCGACUCUAGAAAACAUG” as the sequence, how does the binding signal [10] read?
**A.** 4.23 log2 enrichment (interaction score)

**Q.** Which results are given for “GGCUAGAACUAGUGGAUCCCCCGGCGCCCGGCGGCUCGAGCCCGGGUAAGUGUUAAUAGUCUGCAUGCCGCCGGGCGCCAUGCCUGCAGGUCGACUCUAGAAAACAUG”?
**A.** binding signal [5]: 3.48 log2 enrichment (interaction score); binding signal [3]: 1.55 log2 enrichment (interaction score)
